Test results published in PubChem BioAssay (NCI).
This is part of a sample that, as a whole, favours compounds with a hit. Of some 79,000 tested, about 15% had one in any assay. Activity calls are given as the source filed them. Rule as the data show it: active = growth inhibition above about 70%; inactive = the rest.

What was measured:
[1] = NCI Yeast Anticancer Drug Screen. Data for the rad52 strain (AID 147);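 also: 0% = growth of vehicle-treated control cultures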; details: S. cerevisiae rad52 mutant growth inhibition, active compounds read high
Method in brief: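 Read-out: growth inhibition versus vehicle-treated controls. Cells were a DNA repair-deficient yeast strain treated with compounds.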

[2] = NCI Yeast Anticancer Drug Screen. Data for the wt1 strain (AID 149);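 also: 0% = growth of vehicle-treated wt1 cultures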; details: S. cerevisiae wt1 strain (SPY 50644) growth inhibition, active compounds read high
Method in brief: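 The wt1 strain was treated with compounds, and growth was compared with vehicle-treated cultures to give inhibition.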

[3] = NCI Yeast Anticancer Drug Screen. Data for the rad50EPP+ strain (AID 151);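 also: 0% = growth of vehicle-treated control cultures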; details: S. cerevisiae rad50 mutant strain, active compounds read high
Method in brief: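 Growth inhibition read against vehicle controls in rad50EPP+ yeast, a strain altered in DNA damage repair, after compound exposure.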

[4] = NCI Yeast Anticancer Drug Screen. Data for the mgt1 strain (AID 153); details: S. cerevisiae mgt1 mutant growth inhibition, active compounds read high
Method in brief: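 mgt1 yeast grown with test compound; read-out is growth inhibition versus vehicle-treated cultures.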

[5] = NCI Yeast Anticancer Drug Screen. Data for the rad50 strain (AID 155);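 also: 0% = growth of vehicle-only cultures of the same strain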; details: S. cerevisiae rad50 strain growth inhibition, active compounds read high
Method in brief: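 Cells are treated with compound, grown, and their growth is then scored against vehicle-only cultures of the same repair-deficient yeast strain.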

[6] = NCI Yeast Anticancer Drug Screen. Data for the mec2-1 strain (AID 157); details: S. cerevisiae mec2-1 strain, active compounds read high
Method in brief: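 Yeast mec2-1 mutant treated with compound. Readout: growth inhibition vs vehicle controls.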

[7] = NCI Yeast Anticancer Drug Screen. Data for the rad14 strain (AID 159);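 also: 0% = growth of vehicle-treated control cultures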; details: S. cerevisiae rad14 strain growth inhibition, active compounds read high
Method in brief: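 Readout: yeast growth inhibition, referenced to vehicle-only cultures. Strain bears a defined alteration in DNA damage repair.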

[8] = NCI Yeast Anticancer Drug Screen. Data for the sgs1 mgt1 strain (AID 161);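 also: 0% = growth of cultures given vehicle only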; details: S. cerevisiae sgs1 mgt1 strain, active compounds read high
Method in brief: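 Mutant yeast exposed to compound; growth scored against vehicle-only wells.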

[9] = NCI Yeast Anticancer Drug Screen. Data for the CLN2oe strain (AID 163);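 also: 0% = growth of vehicle-only control cultures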; details: S. cerevisiae CLN2oe strain, active compounds read high
Method in brief: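 Read-out: yeast growth inhibition, expressed relative to vehicle-only controls. The strain bears an engineered cell-cycle alteration.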

[10] = NCI Yeast Anticancer Drug Screen. Data for the cln2 rad14 strain (AID 165);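 also: 0% = growth equal to vehicle treated cultures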; details: S. cerevisiae cln2 rad14 strain, active compounds read high
Method in brief: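 cln2 rad14 yeast strain; compound exposure; growth inhibition read vs vehicle controls.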

[11] = NCI Yeast Anticancer Drug Screen. Data for the bub3 strain (AID 167); details: S. cerevisiae bub3 mutant strain, active compounds read high
Method in brief: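 Part of a panel of yeast mutants defective in DNA damage repair or cell cycle regulation. Each strain is grown with compound, and inhibition is calculated relative to solvent-treated cultures.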

[12] = NCI Yeast Anticancer Drug Screen. Data for the wt2 strain (AID 169);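 also: 0% = growth of vehicle-treated yeast cultures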; details: S. cerevisiae wt2 strain growth inhibition, active compounds read high
Method in brief: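 Read-out: growth inhibition versus vehicle-treated control cultures after compound exposure of the yeast strain.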

[13] = NCI Yeast Anticancer Drug Screen. Data for the mlh1 strain (AID 171);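 also: 0% = growth of vehicle-treated control cultures of the same strain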; details: S. cerevisiae mlh1 strain growth inhibition, active compounds read high
Method in brief: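 Read-out: growth inhibition versus vehicle controls. Strain: engineered yeast with a defined DNA repair or cell cycle defect, compound-treated.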

[14] = NCI Yeast Anticancer Drug Screen. Data for the sgs1 strain (AID 173);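 also: 0% = growth of vehicle-only control cultures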; details: S. cerevisiae sgs1 mutant, active compounds read high
Method in brief: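 Read-out: yeast growth inhibition relative to vehicle controls, following compound exposure of a strain with a defined DNA repair/cell cycle alteration.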

[15] = NCI Yeast Anticancer Drug Screen. Data for the mlh1 rad18 strain (AID 175); details: S. cerevisiae mlh1 rad18 strain growth inhibition, active compounds read high
Method in brief: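 Yeast w/ defined DNA-repair lesions; compound exposure; growth vs vehicle controls → % inhibition.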

[16] = NCI Yeast Anticancer Drug Screen. Data for the rad18 strain (AID 177); details: S. cerevisiae rad18 mutant growth inhibition, active compounds read high
Method in brief: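 Readout: growth inhibition vs vehicle controls. Cells: genetically altered yeast strain, DNA repair defect.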

[17] = at 5.0 µM (retest, dose inferred, filed as 0.5)
[18] = at 50.0 µM (retest, dose inferred, filed as 5.0)

Measured: growth inhibition

Fc1cc(F)c(F)c(S)c1F
active: [1]; at 100.0 µM 98% | [2]; at 100.0 µM 97% | [3]; at 33.0 µM 90% | [3]; at 100.0 µM 98% | [4]; at 100.0 µM 97% | [5]; [18] 91% | [5]; at 50.0 µM 87.9% | [5]; at 100.0 µM 97% | [6]; [18] 97% | [6]; at 50.0 µM 92.3% | [6]; at 100.0 µM 99% | [7]; at 100.0 µM 96% | [8]; [18] 89% | [8]; at 50.0 µM 83.7% | [9]; at 100.0 µM 98% | [10]; [18] 83% | [10]; at 50.0 µM 79.5% | [11]; at 33.0 µM 84% | [11]; [18] 98% | [11]; at 50.0 µM 90.9% | [11]; at 100.0 µM 99% | [12]; at 100.0 µM 98% | [13]; at 33.0 µM 72% | [13]; at 100.0 µM 98% | [14]; at 100.0 µM 98% | [15]; [18] 99% | [15]; at 50.0 µM 74.5% | [16]; at 100.0 µM 96%
inactive: [1]; at 1.2 µM -44% | [1]; at 3.7 µM -10% | [1]; at 11.0 µM -38% | [1]; at 33.0 µM 29% | [2]; at 1.2 µM -31% | [2]; at 3.7 µM -26% | [2]; at 11.0 µM -39% | [2]; at 33.0 µM 36% | [3]; at 1.2 µM -51% | [3]; at 3.7 µM -18% | [3]; at 11.0 µM 45% | [4]; at 1.2 µM -78% | [4]; at 3.7 µM -74% | [4]; at 11.0 µM -56% | [4]; at 33.0 µM 48% | [5]; at 1.2 µM -43% | [5]; at 3.7 µM -28% | [5]; [17] -12% | [5]; at 11.0 µM -32% | [5]; at 33.0 µM 25% | [6]; at 1.2 µM -56% | [6]; at 3.7 µM -55% | [6]; [17] -19% | [6]; at 11.0 µM -6% | [6]; at 33.0 µM 10% | [7]; at 1.2 µM -47% | [7]; at 3.7 µM -44% | [7]; at 11.0 µM -40% | [7]; at 33.0 µM 4% | [8]; [17] -1% | [9]; at 1.2 µM -29% | [9]; at 3.7 µM -20% | [9]; at 11.0 µM 8% | [9]; at 33.0 µM 69% | [10]; [17] 43% | [11]; at 1.2 µM -9% | [11]; at 3.7 µM -4% | [11]; [17] 12% | [11]; at 11.0 µM 26% | [12]; at 1.2 µM -48% | [12]; at 3.7 µM -46% | [12]; at 11.0 µM -32% | [12]; at 33.0 µM 56% | [13]; at 1.2 µM -34% | [13]; at 3.7 µM -27% | [13]; at 11.0 µM 0% | [14]; at 1.2 µM -34% | [14]; at 3.7 µM -37% | [14]; at 11.0 µM -27% | [14]; at 33.0 µM 54% | [15]; [17] 9% | [16]; at 1.2 µM -43% | [16]; at 3.7 µM -34% | [16]; at 11.0 µM -12% | [16]; at 33.0 µM 48%
